Data published in PubChem BioAssay AID1159580 (chemical genetic matrix, 2015).
Where “and” joins values, the source holds several entries; their conditions need not be identical. Equal values may be shown once. About 2,000 (36%) of roughly 5,500 compounds were called active. About 18% were inconclusive and are not listed. Rule as the data show it: active = normalized growth mostly below about 0.91 (no sharp cut-off); inconclusive = no clear call, values can overlap the other calls; inactive = mostly above about 0.92. This is one part of the list.

Assay: chemical genetic growth profiling, strain panel (AID 1159580);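 also: tested at 20 µM; growth read once vehicle control cultures reached saturation at 30 °C; 1 = growth at the plate median or of vehicle wells; lower values mean less growth of the strain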
Conditions: S. cerevisiae deletion strains, growth OD

Measured: normalized growth

CCCC(C)C1(CC)C(=O)NC(=O)NC1=O (configuration not stated)
inactive: locus YAL013W, strain DEP1, active compounds read low 1.01 | locus YAL021C, strain ccr4, active compounds read low 0.996 | locus YAL026C, strain drs2, active compounds read low 1 | locus YAL030W, strain snc1, active compounds read low 1 | locus YBL061C, strain skt5, active compounds read low 1 | locus YBR009C, strain hhf1, active compounds read low 1.01 | locus YBR021W, strain FUR4, active compounds read low 1 | locus YBR023C, strain chs3, active compounds read low 1 | locus YBR171W, strain sec66, active compounds read low 1 | locus YBR229C, strain ROT2, active compounds read low 1.01 | locus YBR231C, strain swc5, active compounds read low 0.994 | locus YBR279W, strain paf1, active compounds read low 1 | locus YCL011C, strain gbp2, active compounds read low 1 | locus YCL016C, strain dcc1, active compounds read low 0.999 | locus YCL029C, strain bik1, active compounds read low 1.03 | locus YCL061C, strain MRC1, active compounds read low 1 | locus YCL069W, strain vba3, active compounds read low 0.998 | locus YCR088W, strain abp1, active compounds read low 0.996 | locus YDL005C, strain med2, active compounds read low 0.992 | locus YDL035C, strain GPR1, active compounds read low 1.03 | locus YDL040C, strain nat1, active compounds read low 1 | locus YDL074C, strain BRE1, active compounds read low 1.03 | locus YDL101C, strain DUN1, active compounds read low 1.02 | locus YDL134C, strain PPH21, active compounds read low 1.02 | locus YDL185W, strain tfp1, active compounds read low 1.02 | locus YDL192W, strain arf1, active compounds read low 1.02 | locus YDR001C, strain nth1, active compounds read low 0.998 | locus YDR069C, strain doa4, active compounds read low 1 | locus YDR101C, strain arx1, active compounds read low 1.01 | locus YDR137W, strain rgp1, active compounds read low 1.03 | locus YDR150W, strain NUM1, active compounds read low 1.02 | locus YDR159W, strain sac3, active compounds read low 0.995 | locus YDR162C, strain NBP2, active compounds read low 1.03 | locus YDR195W, strain ref2 0.982 | locus YDR297W, strain sur2, active compounds read low 1 | locus YDR318W, strain mcm21, active compounds read low 1.03 | locus YDR334W, strain swr1, active compounds read low 1.01 | locus YDR335W, strain msn5, active compounds read low 1 | locus YDR388W, active compounds read low 1.01 | locus YDR392W, strain spt3, active compounds read low 1.02 | locus YDR502C, strain sam2, active compounds read low 1.02 | locus YEL003W, strain gim4, active compounds read low 1.01 | locus YEL037C, strain rad23, active compounds read low 0.992 | locus YEL061C, strain CIN8 (second series), active compounds read low 1 | locus YEL061C, strain CIN8, active compounds read low 1.01 | locus YER015W, strain faa2, active compounds read low 1 | locus YER016W, strain bim1, active compounds read low 1.03 | locus YER110C, active compounds read low 1.01 | locus YER111C, strain swi4, active compounds read low 0.988 | locus YER155C, strain BEM2 (second series), active compounds read low 0.999 | locus YER155C, strain BEM2, active compounds read low 1.01 | locus YER167W, strain BCK2, active compounds read low 1.03 | locus YFR010W, strain ubp6, active compounds read low 1.01 | locus YGL078C, strain dbp3, active compounds read low 1.01 | locus YGL086W, strain mad1, active compounds read low 1.02 | locus YGL167C, strain pmr1, active compounds read low 1 | locus YGL173C, strain kem1, active compounds read low 0.993 | locus YGL227W, strain vid30, active compounds read low 0.99 | locus YGL240W, strain doc1, active compounds read low 0.989 | locus YGL248W, strain PDE1, active compounds read low 1.01 | locus YGL253W, strain hxk2, active compounds read low 1 | locus YGR078C, strain PAC10, active compounds read low 1.02 | locus YGR135W, strain pre9, active compounds read low 1 | locus YGR229C, strain SMI1, active compounds read low 1.02 | locus YGR252W, strain gcn5, active compounds read low 1.05 | locus YHR013C, strain ard1, active compounds read low 0.978 | locus YHR027C, strain rpn1, active compounds read low 1 | locus YHR030C, strain SLT2, active compounds read low 1.01 and 0.987 | locus YHR079C, strain IRE1 (second series), active compounds read low 1.02 | locus YHR079C, strain IRE1, active compounds read low 0.979 | locus YHR094C, strain hxt1, active compounds read low 1.01 | locus YHR129C, strain ARP1, active compounds read low 1 | locus YHR142W, strain chs7, active compounds read low 1 | locus YHR200W, strain rpn10, active compounds read low 1.02 | locus YIL066C, strain RNR3, active compounds read low 1.01 | locus YIL073C, strain SPO22, active compounds read low 1.08 | locus YIL125W, strain kgd1, active compounds read low 1.02 | locus YIR030C, strain dcg1, active compounds read low 1.02 | locus YJL092W, strain hpr5, active compounds read low 0.995 | locus YJL095W, strain BCK1 (second series), active compounds read low 1 | locus YJL095W, strain BCK1, active compounds read low 1.02 and 0.993 | locus YJL115W, strain asf1, active compounds read low 0.999 | locus YJL129C, strain trk1, active compounds read low 1.02 | locus YJL134W, strain LCB3, active compounds read low 1.01 | locus YJL154C, strain vps35, active compounds read low 1 | locus YJL164C, strain tpk1, active compounds read low 1.01 | locus YJL166W, strain qcr8, active compounds read low 1 | locus YJL168C, strain set2, active compounds read low 1.03 | locus YJL187C, strain SWE1 (second series), active compounds read low 1.01 | locus YJL187C, strain SWE1, active compounds read low 0.999 | locus YJR043C, strain POL32, active compounds read low 1.05 | locus YJR066W, strain TOR1, active compounds read low 0.954
